Assay [1] in a line: Cell Viability - BJ (AID 421).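 Also: potency is read from the fitted curve at half-maximal effect; cells exposed to compound for 40 hours at 37 °C before readout.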 The note with it: BJ fibroblast viability, qHTS. The gist of the method:
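Normal human BJ foreskin fibroblasts, 1500/well in complete medium, treated 40 hr at 37 °C. Cellular ATP by CellTiter-Glo luminescence; normalized to DMSO and 100 uM tamoxifen, AC50 from Hill fit.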
(In qHTS, concentration-response curves come from the screen itself.)

A short description of assay [2]: Cell Viability - Jurkat (AID 426;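 active = dose-dependent loss of cell ATP signal giving a full or clear fitted curve, ranked by lower potency value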; also: potency is read from the fitted curve at half-maximal effect). The note with it: qHTS. The gist of the method: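 Cells of the human T-cell leukemia line Jurkat (E6-1) are seeded at 5000 per well, treated with compound across a concentration range for 40 hours at 37 °C, then lysed with CellTiter-Glo; luminescence reports ATP.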
Assay [3] can be described thus: Cell Viability - Hek293 (AID 427;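 active = compounds whose dose-response curve shows a full or clear partial loss of cell viability, called from curve shape rather than a numeric limit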;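 also: potency is read from the fitted curve at half-maximal effect; cells exposed to compound for 40 hours at 37 °C before reading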). The note with it: qHTS. The gist of the method: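 HEK293 cells in complete medium were exposed to compound for 40 hr at 37 °C, then cellular ATP was read by CellTiter-Glo luminescence. Data were normalized to DMSO (basal) and 100 uM tamoxifen (100% inhibition), and AC50 came from Hill fits.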
Assay [4] can be described thus: Cell Viability - HepG2 (AID 433).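 Also: potency is read from the fitted curve at half-maximal effect; potency for ATP loss meaning cytotoxicity.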 The note with it: qHTS. The gist of the method: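 HepG2 cells, 1500 per well, treated 40 hr at 37 °C in complete medium; viability from intracellular ATP by CellTiter-Glo luminescence. Normalized to DMSO and 100 uM tamoxifen; AC50 from Hill fit of qHTS concentration-response.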
Assay [5] in a line: Cell Viability - MRC5 (AID 434).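 Also: potency is read from the fitted curve at half-maximal effect; potency reflects cytotoxicity seen as loss of intracellular ATP.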 The note with it: MRC5 lung fibroblast viability, qHTS. In outline: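 AC50 values come from Hill-equation fits of intracellular ATP loss, measured by CellTiter-Glo luminescence. Normal lung fibroblasts (MRC5) had 40 hr compound treatment at 37 C, normalized between DMSO and 100 uM tamoxifen.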
The nature of assay [6]: Cell Viability - SK-N-SH (AID 435).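 Also: potency is read from the fitted curve at half-maximal effect; compound exposure lasted 40 h at 37 °C.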 The note with it: SK-N-SH neuroblastoma cell viability qHTS. In outline: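 SK-N-SH neuroblastoma cells (1500/well) treated 40 h at 37 °C in complete medium; viability read as cellular ATP by CellTiter-Glo luminescence. Normalized to DMSO and 100 uM tamoxifen; AC50 from Hill fits of qHTS concentration-response.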
Assay [7] concerns the target Mitogen-activated protein kinase 10 (Mus musculus) (UniProt Q61831). The assay can be described thus: JNK3 AlphaScreen Assay (AID 530; active = well fitted curve in either direction with a large enough effect, not every such curve was filed as active;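 also: kinase came from lysate of stimulated human HepG2 cells; signal reports phosphorylation of biotinylated GST-cJun 1-79 at Ser73 with 10 µM ATP; % is scaled to controls: 0 for no effect and ±100 for the full control effect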). The note with it: JNK3 lysate, c-Jun phosphorylation; series mostly up to 57.1 µM. In outline:
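qHTS titrations with 15 min compound pre-incubation before adding ATP (10 uM final). Read-out: AlphaScreen of Ser73-phosphorylated biotin-GST-cJun using HepG2 lysate JNK3 activated by IL-1β and TNFα.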
On the technique in general: Bead proximity is the source of the signal in Alpha formats.

Assay [8] is described as follows: Cell Viability - NIH 3T3 (AID 541; active = well fitted curve in the direction sought with a large enough effect; an effect the other way counts as inactive or inconclusive; also: nearly all actives have a fitted effect of over 25% in size; also: potency is read from the fitted curve at half-maximal effect;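 as to activity change, negative = cytotoxicity: plate controls were DMSO alone for no effect and tamoxifen positive control for full effect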). The note with it: NIH 3T3 cell viability, qHTS; activity change, negative = cytotoxicity: at 92.2 µM (top of the series). In outline: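 Cells seeded at 1000/well, rested 5 hr at 37 °C, then dosed and incubated 40 hr at 37 °C. CellTiter-Glo added, 20 min room temperature, luminescence read. AC50 by Hill fit.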
Assay [9] is described as follows: Cell Viability - HUV-EC-C (AID 542; active = well fitted curve in the direction sought with a large enough effect; an effect the other way counts as inactive or inconclusive; also: % is scaled to controls: 0 for no effect and ±100 for the full control effect; nearly all actives have a fitted effect of over 35% in size). The note with it: HUV-EC-C endothelial cell viability, qHTS; series mostly up to 92.2 µM. In outline:
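Cells were seeded at 1000 per well and incubated 5 hr at 37 °C before compound addition. After 40 hr at 37 °C, CellTiter-Glo reagent was added for 20 min and luminescence read. AC50 values came from Hill-equation modelling.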

A short description of assay [10]: Cell Viability - N2a (AID 540; active = well fitted curve in the direction sought with a large enough effect; an effect the other way counts as inactive or inconclusive;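 also: plate controls were DMSO alone for no effect and tamoxifen control for full effect; nearly all actives have a fitted effect of over 45% in size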). The note with it: N2a mouse neuroblastoma cell viability; activity change, negative = cytotoxicity: at 92.2 µM (top of the series). The gist of the method:
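Cytotoxicity was scored as loss of cellular ATP in N2a cells, a mouse neuroblastoma line. Compounds are applied in a qHTS concentration series for 40 hr at 37 °C.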

20 compounds from PubChem BioAssay (NCATS) can be followed below.

Inconclusive results are not listed. Unmarked numbers belong to inactive results. Activity calls are given as the source filed them. Unless noted, calls follow the shape of the full dose curve.

As to `Nc1ccccc1S(=O)(=O)O`, the Potency in assay [1], in assay [2], in assay [3], in assay [4], in assay [5] and in [6] was over 92 µM in each case. The call in assay [7] was inactive. For the same compound, the Potency entry in assay [8] and in [9] was “inactive” each time.
In the case of `BrC/C=C/CBr`, the Potency in assay [1], in assay [2], in [4], in [5] and in assay [6] was over 92 µM throughout. In addition, the outcome in assay [7] was inactive. In assay [10], the activity change, negative = cytotoxicity is 6.2%. Moreover, the Potency entry in [8] was “inactive”.
`C[C@@H]1CC2(OC3C[C@@]4(C)C5=CC[C@H]6C(C)(C)C(O[C@@H]7OC[C@@H](O)[C@H](O)[C@H]7O)CC[C@@]67C[C@@]57CC[C@]4(C)C31)OC(O)C1(C)OC21` (some centres undefined): the Potency in assay [1], in assay [2], in assay [4], in [5] and in [6] was over 92 µM throughout. Also, the compound was classed as inactive in [7]. Moreover, the activity change, negative = cytotoxicity in [10] was -8.85%. Besides, the Potency result in [8] and in assay [9] was “inactive” throughout.
Take `Cc1ccc(Cl)cc1`: the Potency in [1], in assay [2], in assay [4], in assay [5] and in [6] was over 92 µM throughout. The result in assay [7] was inactive. Moreover, the activity change, negative = cytotoxicity in [10] is 1.61%. Besides, the Potency entry in assay [8] was “inactive”.
Consider `CCC(C)(C)C`, for which the Potency in [1], in [2], in [4], in assay [5] and in [6] was over 92 µM in each case. In addition, the outcome in assay [7] was inactive. In addition, the activity change, negative = cytotoxicity in [10] is -21.6%. Besides, the Potency entry in assay [8] and in assay [9] was “inactive” throughout.
Consider `O=C(O[C@@H](C(=O)O)[C@@H](OC(=O)c1ccccc1)C(=O)O)c1ccccc1`, for which the Potency in [1], in assay [2], in [4], in [5] and in assay [6] was over 92 µM each time. In addition, in assay [7], the compound was called inactive. Besides, the activity change, negative = cytotoxicity in assay [10] is 4.68%. Further, the Potency entry in assay [8] and in assay [9] was “inactive” each time.
In the case of `CN(C)CCCCl`, the Potency in assay [1], in [2], in assay [4], in assay [5] and in assay [6] was over 92 µM each time. The outcome in assay [7] was inactive. For the same compound, the activity change, negative = cytotoxicity in assay [10] was -0.582%. Also, the Potency result in assay [8] and in assay [9] was “inactive” in each case.
As for `O=Nc1ccc(NO)cc1`, the Potency in assay [1] was over 92 µM; in assay [2] it was 51.1 µM (active); in [4], over 92 µM; in assay [5], over 92 µM; in assay [6] it was over 92 µM. Besides, in assay [7], the call was inactive. Besides, the activity change, negative = cytotoxicity in [10] was 16.3%. For the same compound, the Potency result in assay [8] and in assay [9] was “inactive” each time.
Take `Nc1cccc(S(=O)(=O)O)c1`: the Potency in assay [1], in assay [2], in assay [4], in assay [5] and in [6] was over 92 µM in each case. Also, the outcome in assay [7] was inactive. The activity change, negative = cytotoxicity in assay [10] was -6.89%.
Consider `CN(C)CCCNCCCN`, for which the Potency is over 92 µM in [1]; over 92 µM in assay [2]; over 92 µM in [4]; over 92 µM in assay [5]; over 92 µM in assay [6]; 12.6 µM (active) in [8]. The compound was called inactive in [7]. Besides, the activity change, negative = cytotoxicity in assay [10] was 1.31%. Further, the Potency result in [9] was “inactive”.
Take `Cc1cccc(C)c1`: the Potency in assay [1], in assay [2], in assay [4], in [5] and in assay [6] was over 92 µM throughout. Also, the outcome in assay [7] was inactive. Further, in assay [10], the activity change, negative = cytotoxicity is 2.48%. Also, the Potency entry in [8] and in assay [9] was “inactive” in each case.
For `Cc1cc(C)cc([N+](=O)[O-])c1`, the Potency in assay [1], in assay [2], in [4], in assay [5] and in assay [6] was over 92 µM throughout. For the same compound, in assay [7], the result was inactive. In addition, the Potency result in assay [8] and in [9] was “inactive” in each case.
With `COc1cccc2sc(N)nc12`, the Potency in assay [1], in assay [2], in assay [4], in [5] and in [6] was over 92 µM throughout. Also, the outcome in assay [7] was inactive. Moreover, the activity change, negative = cytotoxicity in assay [10] is -10.1%. For the same compound, the Potency result in [8] and in assay [9] was “inactive” throughout.
For `CCC1CO1` (centres undefined), the Potency in assay [1], in assay [2], in [4], in assay [5] and in [6] was over 92 µM throughout. In assay [7], the compound was classed as inactive. Also, in assay [10], the activity change, negative = cytotoxicity is -4.66%. For the same compound, the Potency entry in assay [8] and in assay [9] was “inactive” each time.
As to `Cc1cc(C2(c3cc(C)c(O)cc3C)OS(=O)(=O)c3ccccc32)c(C)cc1O`, the Potency in assay [1], in [2], in assay [4], in assay [5] and in assay [6] was over 92 µM each time. Moreover, in [7], the compound was classed as inactive. For the same compound, in [10], the activity change, negative = cytotoxicity is -2.09%. The Potency entry in assay [8] and in assay [9] was “inactive” each time.
For `O=C(O)c1ccccc1Cl`, the Potency in [1], in assay [2], in [4], in assay [5] and in assay [6] was over 92 µM in each case. The outcome in [7] was inactive. The activity change, negative = cytotoxicity in assay [10] is -6.85%. In addition, the Potency result in assay [8] and in assay [9] was “inactive” each time.
With `O=C(O)c1cc(Cl)cc(Cl)c1`, the Potency in assay [1], in [2], in assay [4], in assay [5] and in assay [6] was over 92 µM in each case. Also, in [7], the compound was called inactive. Besides, the Potency result in assay [8] and in assay [9] was “inactive” each time.
With `Cc1ccc2ccccc2c1[N+](=O)[O-]`, the Potency in assay [1], in [2], in assay [4], in assay [5] and in assay [6] was over 92 µM in each case. In addition, in assay [7], the outcome was inactive. Moreover, in [10], the activity change, negative = cytotoxicity was -10.2%. In addition, the Potency result in [8] and in assay [9] was “inactive” each time.
In the case of `CCC(C)(C)OC`, the Potency in [1], in assay [2], in [4], in assay [5] and in assay [6] was over 92 µM each time. For the same compound, the result in [7] was inactive. Moreover, the activity change, negative = cytotoxicity in assay [10] is -20.8%. In addition, the Potency entry in assay [8] and in [9] was “inactive” each time.
Take `Cc1c(C(=O)O)cccc1[N+](=O)[O-]`: the Potency in assay [1], in assay [2], in assay [4], in assay [5] and in assay [6] was over 92 µM in each case. In addition, in assay [7], the compound was classed as inactive. Besides, the activity change, negative = cytotoxicity in [10] was 5.3%. The Potency entry in assay [8] and in assay [9] was “inactive” in each case.
